Measurements: PubChem BioAssay (NCATS)
Values joined by “and” are separate entries in the source; they are usually repeats but may differ in a detail not shown here. Equal values may be shown once. A number with no mark means an inactive call. Records with an inconclusive call do not appear. Entries that show only a call come without a potency. Active and inactive are the calls of the source. Unless noted, calls follow the shape of the dose curve; as a rule, active = well fitted curve in the direction sought with a large enough effect; inconclusive = small, poorly fitted or top-dose-only effect, or another doubt; inactive = no such curve, though single readings can be large; an effect the other way counts as inactive or inconclusive.

Key:
Es-2 = test: Primary qHTS to identify gynecologic anti-cancer compounds using libraries of approved drugs and bioactive compounds (AID 1345084); settings: Gynecologic cancer cell panel viability, ATPlite luminescence, 48 h; series mostly up to 57.5 µM; also: nearly all actives have a fitted effect of over 55% in size; also: potency is read from the fitted curve at half-maximal effect
Method in brief: (§1)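 In this quantitative HTS, cell killing is estimated from loss of ATP-dependent luciferase light. Cells see five compound concentrations over a 48 h exposure.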

HeLa = test: as above; settings: Gynecologic cancer cell panel viability, ATPlite luminescence, 48 h; series mostly up to 57.5 µM
Method in brief: as §1

Hek293T = test: as above; settings: Gynecologic cancer cell panel viability, ATPlite luminescence, 48 h, control line for the selectivity index; series mostly up to 57.5 µM
Method in brief: as §1

JEG-3 = test: as above; settings: Gynecologic cancer cell panel viability, ATPlite luminescence, 48 h; series mostly up to 57.5 µM
Method in brief: as §1

OV90 = test: as above; settings: Gynecologic cancer cell panel viability, ATPlite luminescence, 48 h; series mostly up to 57.5 µM
Method in brief: as §1

PA-1 = test: as above; settings: Gynecologic cancer cell panel viability, ATPlite luminescence, 48 h; series mostly up to 57.5 µM
Method in brief: as §1

Tov-21-G = test: as above; settings: Gynecologic cancer cell panel viability, ATPlite luminescence, 48 h; series mostly up to 57.5 µM
Method in brief: as §1

Tov112D = test: as above; settings: Gynecologic cancer cell panel viability, ATPlite luminescence, 48 h; series mostly up to 57.5 µM
Method in brief: as §1

astro = test: Drug repurposing screens with cells derived from glioblastoma tumor samples (AID 1345199); settings: viability, ATP luminescence, 48 h; series mostly up to 45.9 µM; also: nearly all actives have a fitted effect of over 40% in size; also: potency is read from the fitted curve at half-maximal effect
Method in brief: (§2)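 Four patient lines of CD133+ GBM neurospheres were screened at several concentrations; hits were retested in those lines plus three slower-growing GBM lines, using 48-hour treatment and ATP-based viability.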

[1] = as above; settings: GBM patient neurospheres viability, ATP luminescence, 48 h
Method in brief: as §2

SKOV3 = test: Primary qHTS to identify gynecologic anti-cancer compounds using libraries of approved drugs and bioactive compounds (AID 1345084); settings: Gynecologic cancer cell panel viability, ATPlite luminescence, 48 h; series mostly up to 57.5 µM; also: nearly all actives have a fitted effect of over 55% in size; also: potency is read from the fitted curve at half-maximal effect
Method in brief: as §1

[2] = molecular target: Nuclear receptor subfamily 1 group I member 2 (Rattus norvegicus) (UniProt Q9R1A7); test: qHTS assay for small molecule activators of the rat pregnane X receptor (rPXR) signaling pathway (AID 651751; call rule not given here); settings: rPXR reporter cells, luciferase (One-Glo), 24 h
Sequence of Nuclear receptor subfamily 1 group I member 2 (Rattus norvegicus) (Q9R1A7 whole entry, looked up): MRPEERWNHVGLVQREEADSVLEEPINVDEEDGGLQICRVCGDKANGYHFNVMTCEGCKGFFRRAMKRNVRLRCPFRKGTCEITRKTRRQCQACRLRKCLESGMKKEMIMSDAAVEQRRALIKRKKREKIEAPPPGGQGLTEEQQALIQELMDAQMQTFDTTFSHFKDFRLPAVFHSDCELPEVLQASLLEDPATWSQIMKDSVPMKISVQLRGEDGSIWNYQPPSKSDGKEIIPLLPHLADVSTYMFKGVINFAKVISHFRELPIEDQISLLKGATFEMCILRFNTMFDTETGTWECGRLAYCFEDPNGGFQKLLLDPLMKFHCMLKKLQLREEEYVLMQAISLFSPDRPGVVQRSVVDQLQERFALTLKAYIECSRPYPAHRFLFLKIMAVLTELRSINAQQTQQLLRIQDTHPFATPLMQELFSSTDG

[3] = qHTS assay for small molecule activators of the human pregnane X receptor (PXR) signaling pathway (AID 720659; call rule not given here)
[4] = at 20 µM (top of the series), tumour line C
[5] = at 21.2 µM (top of the series), tumour line B
[6] = at 21.2 µM (top of the series), tumour line D
[7] = at 45.9 µM (top of the series), tumour line B
[8] = at 45.9 µM (top of the series), tumour line D
[9] = at 46.1 µM (top of the series), tumour line C
[10] = at 46 µM (top of the series), tumour line A

SMILES: CCCN(CCc1cccs1)[C@H]1CCc2c(O)cccc2C1
- Potency (Es-2): inactive
- Potency (HeLa): inactive
- Potency (Hek293T): inactive
- Potency (JEG-3): inactive
- Potency (OV90): inactive
- Potency (PA-1): inactive
- Potency (Tov-21-G): inactive
- Potency (Tov112D): inactive
- Potency (astro): inactive

SMILES: CCOC(=O)[C@@](C)(N)Cc1ccc(O)c(O)c1
- Potency (Es-2): inactive
- Potency (HeLa): inactive
- Potency (Hek293T): inactive
- Potency (JEG-3): inactive
- Potency (OV90): inactive
- Potency (PA-1): inactive
- Potency (Tov-21-G): inactive
- Potency (Tov112D): inactive
- activity, negative = cell killing [1, 4]: -6.91%
- activity, negative = cell killing [1, 5]: -8.87%
- activity, negative = cell killing [1, 6]: -6.68%
- activity, negative = cell killing ([1]; at 21.3 µM (top of the series), tumour line A): -12.3%
- Potency (astro): inactive

SMILES: CCCCC(CC)CN1CN(CC(CC)CCCC)CC(C)(N)C1 (stereo not drawn)
- Potency (Es-2): inactive
- Potency (HeLa): inactive
- Potency (Hek293T): inactive
- Potency (JEG-3): inactive
- Potency (OV90): inactive
- Potency (SKOV3): inactive
- Potency (Tov-21-G): inactive
- Potency (Tov112D): inactive
- activity, negative = cell killing [1, 4]: -6.58%
- activity, negative = cell killing [1, 5]: -11%
- activity, negative = cell killing [1, 6]: -24%
- Potency (astro): inactive

SMILES: CC(C)(C)NC[C@H](O)COc1nsnc1N1CCOCC1
- Potency (Es-2): inactive
- Potency (HeLa): inactive
- Potency (Hek293T): inactive
- Potency (JEG-3): inactive
- Potency (OV90): inactive
- Potency (PA-1): inactive
- Potency (Tov-21-G): inactive
- Potency (Tov112D): inactive
- activity, negative = cell killing [1, 7]: -9.83%
- activity, negative = cell killing [1, 8]: -20.5%
- activity, negative = cell killing [1, 9]: -12.6%
- Potency (astro): inactive

SMILES: C[C@@]12C(=O)OC(=O)[C@]1(C)C1CCC2O1
- Potency (Es-2): 10 µM (active)
- Potency (HeLa): 3.55 µM (active)
- Potency (Hek293T): 10 µM (active)
- Potency (JEG-3): 11.2 µM (active)
- Potency (OV90): 3.16 µM (active)
- Potency (SKOV3): 8.91 µM (active)
- Potency (Tov-21-G): 8.91 µM (active)
- Potency (Tov112D): 14.1 µM (active)
- Potency (astro): 0.631 µM (active)

SMILES: CCCCN=C(N)N=C(N)N
- Potency (Es-2): inactive
- Potency (HeLa): inactive
- Potency (Hek293T): inactive
- Potency (JEG-3): inactive
- Potency (OV90): inactive
- Potency (PA-1): inactive
- Potency (Tov-21-G): inactive
- Potency (Tov112D): inactive
- activity, negative = cell killing [1, 7]: -13.5%
- activity, negative = cell killing [1, 8]: -11%
- activity, negative = cell killing [1, 9]: -8.24%
- Potency (astro): inactive

SMILES: COc1ccc(C(Cl)=C(c2ccc(OC)cc2)c2ccc(OC)cc2)cc1
- Potency (Es-2): inactive
- Potency (HeLa): inactive
- Potency (Hek293T): inactive
- Potency (JEG-3): inactive
- Potency (OV90): inactive
- Potency (PA-1): inactive
- Potency (Tov-21-G): inactive
- Potency (Tov112D): inactive
- activity, negative = cell killing [1, 7]: -6.95%
- activity, negative = cell killing [1, 9]: 2.89%
- Potency ([1]; tumour line A): 11.2 µM (active)
- Potency (astro): inactive

SMILES: Oc1ccc(Cl)cc1Cc1cc(Cl)ccc1O
- Potency (Es-2): inactive
- Potency (HeLa): inactive
- Potency (Hek293T): inactive
- Potency (JEG-3): inactive
- Potency (OV90): inactive
- Potency (PA-1): inactive
- Potency (Tov-21-G): inactive
- Potency (Tov112D): inactive
- Potency (astro): 11.2 µM (active)
- max response [2]: -15% and -0.451%
- outcome [3]: inactive

SMILES: CN1CCN(C2=Nc3ccccc3Sc3ccc(Cl)cc32)CC1
- Potency (Es-2): inactive
- Potency (HeLa): inactive
- Potency (Hek293T): inactive
- Potency (JEG-3): inactive
- Potency (OV90): inactive
- Potency (SKOV3): inactive
- Potency (Tov-21-G): inactive
- Potency (Tov112D): inactive
- activity, negative = cell killing [1, 9]: -6.22%
- Potency ([1]; tumour line A): 7.94 µM (active)
- Potency ([1]; tumour line D): 17.8 µM (active)

SMILES: C[C@H]1[C@H]2CC[C@H]3[C@@H]4CC=C5C[C@@H](N(C)C)CC[C@]5(C)[C@H]4CC[C@]23CN1C
- Potency (Es-2): inactive
- Potency (HeLa): inactive
- Potency (Hek293T): inactive
- Potency (JEG-3): inactive
- Potency (OV90): 15.8 µM (active)
- Potency (PA-1): inactive
- Potency (Tov112D): inactive
- activity, negative = cell killing [1, 7]: 0.435%
- activity, negative = cell killing [1, 9]: -23.5%
- Potency (astro): inactive

SMILES: C#C[C@]1(O)CC[C@H]2[C@@H]3CCC4=CC(=O)CC[C@@H]4[C@H]3CC[C@@]21CC
- Potency (Es-2): inactive
- Potency (HeLa): 3.55 µM (active)
- Potency (Hek293T): inactive
- Potency (JEG-3): inactive
- Potency (OV90): inactive
- Potency (SKOV3): inactive
- Potency (Tov-21-G): inactive
- Potency (Tov112D): inactive
- activity, negative = cell killing [1, 7]: -8.91%
- activity, negative = cell killing [1, 8]: -3.36%
- activity, negative = cell killing [1, 9]: 6%
- Potency (astro): inactive

SMILES: Cc1cccc(C)c1NC(=O)CN1CCCCCC1
- Potency (Es-2): inactive
- Potency (HeLa): inactive
- Potency (Hek293T): inactive
- Potency (JEG-3): inactive
- Potency (OV90): inactive
- Potency (PA-1): inactive
- Potency (Tov-21-G): inactive
- Potency (Tov112D): inactive
- activity, negative = cell killing [1, 7]: -3.5%
- activity, negative = cell killing [1, 8]: -16.9%
- activity, negative = cell killing [1, 9]: -16.8%
- Potency ([1]; tumour line A): 35.5 µM (active)
- Potency (astro): inactive

SMILES: CN1CCC(OC(c2ccccc2)c2ccccc2)CC1
- Potency (Es-2): inactive
- Potency (HeLa): inactive
- Potency (Hek293T): inactive
- Potency (JEG-3): inactive
- Potency (PA-1): inactive
- Potency (SKOV3): inactive
- Potency (Tov-21-G): inactive
- Potency (Tov112D): inactive
- activity, negative = cell killing [1, 4]: 1.79%
- activity, negative = cell killing [1, 5]: -9.68%
- Potency ([1]; tumour line A): 7.08 µM (active)
- Potency (astro): inactive

SMILES: CCOc1ccc(NC(C)=O)cc1
- Potency (Es-2): inactive
- Potency (HeLa): inactive
- Potency (Hek293T): inactive
- Potency (JEG-3): inactive
- Potency (PA-1): inactive
- Potency (SKOV3): inactive
- Potency (Tov-21-G): inactive
- Potency (Tov112D): inactive
- activity, negative = cell killing [1, 7]: 4.81%
- activity, negative = cell killing [1, 8]: -8.88%
- activity, negative = cell killing [1, 10]: -27%
- activity, negative = cell killing [1, 9]: -1.2%
- Potency (astro): inactive
- max response [2]: 2.72% and -0.111%
- outcome [3]: inactive

SMILES: CC(CNC1CCCCC1)OC(=O)c1ccccc1 (stereo not drawn)
- Potency (Es-2): inactive
- Potency (HeLa): inactive
- Potency (Hek293T): inactive
- Potency (JEG-3): inactive
- Potency (PA-1): inactive
- Potency (SKOV3): inactive
- Potency (Tov-21-G): inactive
- Potency (Tov112D): inactive
- activity, negative = cell killing [1, 4]: 10.5%
- activity, negative = cell killing [1, 5]: -8.26%
- activity, negative = cell killing [1, 6]: -19.5%
- Potency (astro): inactive

SMILES: C#C[C@]1(O)CC[C@H]2[C@@H]3CCC4=Cc5oncc5C[C@]4(C)[C@H]3CC[C@@]21C
- Potency (Es-2): inactive
- Potency (HeLa): 0.794 µM (active)
- Potency (JEG-3): inactive
- Potency (OV90): inactive
- Potency (PA-1): 10 µM (active)
- Potency (Tov-21-G): inactive
- Potency (Tov112D): inactive
- activity, negative = cell killing [1, 7]: -5.62%
- activity, negative = cell killing [1, 8]: -8.01%
- activity, negative = cell killing [1, 10]: -25.3%
- activity, negative = cell killing [1, 9]: -28.8%
- Potency (astro): inactive

SMILES: CC(C)(Cc1c[nH]c2ccccc12)NCC(O)COc1ccccc1C#N (stereo not drawn)
- Potency (Es-2): inactive
- Potency (HeLa): inactive
- Potency (Hek293T): inactive
- Potency (JEG-3): inactive
- Potency (PA-1): inactive
- Potency (Tov-21-G): inactive
- Potency (Tov112D): inactive

SMILES: CN1CCN(C2=Nc3cc(F)ccc3Cc3ccccc32)CC1
- Potency (Es-2): inactive
- Potency (HeLa): inactive
- Potency (Hek293T): inactive
- Potency (JEG-3): inactive
- Potency (PA-1): inactive
- Potency (SKOV3): inactive
- Potency (Tov-21-G): inactive
- Potency (Tov112D): inactive
- Potency (astro): inactive
